# Reference: article PMC13494018
# A number with no mark means an inactive call. How the calls were made is not given here.
# B1: design_602_0a1f3d3d-7d26-454b-9b34-ebe8ef9bc7d4_268_dldesign_0_cycle1_af2pred (protein)
# chain: VEEKAKKYIEEAKKKAKEMKELGKKNPAAKENYDAAAKVWETAAKEIEKDPSKAEEYEKKAKKTIAVLLDAANAEL
# B2: design_602_0a1f3d3d-7d26-454b-9b34-ebe8ef9bc7d4_1205_dldesign_0_cycle1_af2pred (protein)
# chain: LKERIEKLKEEGKKLEEEAEEMKDKDASAKLYQLAHAALAAAKRAEEALKAGNKEEAEKYLKIGEEAVKKGKEILKKGKA
# B3: design_602_0a1f3d3d-7d26-454b-9b34-ebe8ef9bc7d4_533_dldesign_0_cycle1_af2pred (protein)
# chain: SLKEELAEKAEEKAKKAVEALKAYAKADPSKAEEMAAAAKKVKEAAERGKKGNVQEAGSAEVLAESALSAAEKKLKEL
# B4: design_602_0a1f3d3d-7d26-454b-9b34-ebe8ef9bc7d4_418_dldesign_0_cycle1_af2pred (protein)
# chain: SEEAKKLAEEAKKEMGNIRLDAYDKASEVNVEEAKKIFEEAKEKIEKIAKETAELVPEYAEEILKGGEKAMKALERAAKDIEKAE
# B5: design_602_0a1f3d3d-7d26-454b-9b34-ebe8ef9bc7d4_1333_dldesign_0_cycle1_af2pred (protein)
# chain: EKERKEKIAKILLESAKDAMKEAEKALKEGKAKKAMMLATLAVSSAKNAYDFGKEASKELAEEAKKALEEAKEMLKKVKKALE
# B6: design_602_0a1f3d3d-7d26-454b-9b34-ebe8ef9bc7d4_1060_dldesign_0_cycle1_af2pred (protein)
# chain: GEEKEKKVEEIEKKAKEEAKKYAEEIAKALKDPEKMKKIATEATDKLLEMAEEMVETDKKAGKKAAEMIREGLRIMKETYEKERKKA
# B7: design_602_0a1f3d3d-7d26-454b-9b34-ebe8ef9bc7d4_576_dldesign_0_cycle1_af2pred (protein)
# chain: AEAEKQAALAEASQLLLEANSFAKWVSEYAKELGQEDIAKKAEEAGKEYTKKAKAYIKAGKAEEAKKEAEKLLEEAEKLYKEAKEKA
# B8: design_602_0a1f3d3d-7d26-454b-9b34-ebe8ef9bc7d4_487_dldesign_0_cycle1_af2pred (protein)
# chain: EEEKRIEEAKKKAREAAEKAREYGKKIIKLGYDPKKAAELAQKAQEARAEAEALPEKAEEAAKKAKEAAEELEKLLKEAEA
# B9: design_602_0a1f3d3d-7d26-454b-9b34-ebe8ef9bc7d4_766_dldesign_0_cycle1_af2pred (protein)
# chain: GELEALAERAAELVLDPEKAEEGVALVVERLRALTDPAEIARLVQLVQQALAEAAAKNPEKAAQLRAAAKRVVEAAREIVAEKAAAA
# B10: design_602_0a1f3d3d-7d26-454b-9b34-ebe8ef9bc7d4_244_dldesign_0_cycle1_af2pred (protein)
# chain: AAAEAAKAKVKAIAAKSYAKNPEAGQYITLALAFAKRGDLEEALASLDEAEKEDPTNYPEARAAVLAYYAALKA
# B11: design_602_0a1f3d3d-7d26-454b-9b34-ebe8ef9bc7d4_1202_dldesign_0_cycle1_af2pred (protein)
# chain: DEVEKILKEALEKMEEYKKKALEEAAKKDPETSKKLTELIEKRFEKREKELKEEMKKNKNDPEKAKRIGFHAVARAEITYEQAKLA
# B12: design_602_0a1f3d3d-7d26-454b-9b34-ebe8ef9bc7d4_348_dldesign_0_cycle1_af2pred (protein)
# chain: IDVKATADKFLKATEEAAKKDAELGKKTAKKAIYTLDVLGEADPEYKEYTDKKKEEIKKTLAELTAKQKAKE
# B13: design_602_0a1f3d3d-7d26-454b-9b34-ebe8ef9bc7d4_1317_dldesign_0_cycle1_af2pred (protein)
# chain: MEEKKEEEARKVAHEAFRVAALAENVASAAEKKGDEEIAKKAKEARKTAEKAMELAREGNVKEARKLAKEARKVVEELRKKLEA
# B14: design_602_0a1f3d3d-7d26-454b-9b34-ebe8ef9bc7d4_227_dldesign_0_cycle1_af2pred (protein)
# chain: GAAAKAEAAKLAHESNEAKAEAVAHPEKAAEEAKKIKERLKELEKKAKEAPAEVAKYYAKAAKIAKKNLEEAKKVAEEAKA
# B15: design_602_0a1f3d3d-7d26-454b-9b34-ebe8ef9bc7d4_881_dldesign_0_cycle1_af2pred (protein)
# chain: EKEKAAKKIAELMDKAYDLISDGGEAEIKKGKELAKEAVKLGKEAGPELAKKAEKGLRALERLAEETEKALKK
# B16: design_602_0a1f3d3d-7d26-454b-9b34-ebe8ef9bc7d4_299_dldesign_0_cycle1_af2pred (protein)
# chain: EIGKIVDEALEKILELQAEAKKAGKEAAKEVDKVRKEMIKEAKKMAKEGKSAEEVKKFAEEKVEEAKKIAEEAKKK
# B17: design_602_0a1f3d3d-7d26-454b-9b34-ebe8ef9bc7d4_595_dldesign_0_cycle1_af2pred (protein)
# chain: AAAVKAKMQAIAAAAKDAAKRAKEVAEKTGSTEAEADAVRAQHLSDAATINANGTQAQADAAQARLDVLKARAEKLEKEAKE
# B18: design_602_0a1f3d3d-7d26-454b-9b34-ebe8ef9bc7d4_990_dldesign_0_cycle1_af2pred (protein)
# chain: MDKDGIAYSIKAKHIAEAALILGEKSTPEMAEVFKEVAELAKEAAEAALKDAETGKKLLKEVLKKAREAKKKAEEAKKA
# B19: design_602_0a1f3d3d-7d26-454b-9b34-ebe8ef9bc7d4_1230_dldesign_0_cycle1_af2pred (protein)
# chain: AEAEKKAKEAVKLAEKYYEKAKELAKEAEKDPKLKEAAKKIKKDAEEIKKALEKGIKEGNEVEAAQTSKSLYRAAEAEYKRAKK
# Target: VTCN1, Q7Z7D3
# Sequence (Q7Z7D3 whole entry): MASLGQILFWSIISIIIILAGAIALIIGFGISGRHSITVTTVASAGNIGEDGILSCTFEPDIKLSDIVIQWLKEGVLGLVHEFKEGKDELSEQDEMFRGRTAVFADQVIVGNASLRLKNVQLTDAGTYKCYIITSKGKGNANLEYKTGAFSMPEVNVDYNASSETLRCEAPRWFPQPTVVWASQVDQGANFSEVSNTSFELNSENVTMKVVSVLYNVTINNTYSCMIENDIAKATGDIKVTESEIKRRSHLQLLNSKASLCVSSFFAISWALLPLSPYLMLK
row,Binder,binding in a display sort
1,B1,not found
2,B2,not found
3,B3,not found
4,B4,not found
5,B5,not found
6,B6,not found
7,B7,not found
8,B8,not found
9,B9,not found
10,B10,not found
11,B11,not found
12,B12,not found
13,B13,not found
14,B14,not found
15,B15,not found
16,B16,not found
17,B17,not found
18,B18,not found
19,B19,not found
